CHT inh: human CHT choline transport inhibition. B-score at 10 µM. AID 488975. CHT-expressing cells, membrane potential dye, choline response; stronger effect = lower value. 310,000 tested, 0.86% active;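 active means B-score over 3 SD under the library average, and starting fluorescence ratio not unusually high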;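 further: choline stimulus applied at its EC90 after an EC20 pre-addition; B-score computed on integrated fluorescence ratio after choline addition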
CHT PAM: allosterically activates the human high affinity choline transporter. CHT-expressing cells, membrane potential dye, choline EC20; stronger effect = higher value; LV-AA mutant CHT in HEK293 cells. AID 488977. B-score at 10 µM. 310,000 tested, 0.49% active;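 active means initial fluorescence not abnormally high and integrated response B-score, plate-corrected, over 3 SD above library mean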
TMEM16A act: activates or potentiates the mouse TMEM16A chloride channel; Q8BHY3; HEK293 TMEM16A/YFP-H148Q/I152L, iodide quench fluorescence; stronger effect = lower value; B-score at 10 µM; 340,000 tested, 0.3% active; AID 623877;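 active means fluorescence-ratio B-score plate-corrected deviation score at least 3 library SD below zero, with starting fluorescence score within 5 deviations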;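 further: channel opened by trigger with iodide after compound preincubation; score built on the fluorescence ratio of max minus min over baseline; more negative score means more quench and so TMEM16A activation or potentiation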
Target sequence (Q8BHY3 whole entry, looked up): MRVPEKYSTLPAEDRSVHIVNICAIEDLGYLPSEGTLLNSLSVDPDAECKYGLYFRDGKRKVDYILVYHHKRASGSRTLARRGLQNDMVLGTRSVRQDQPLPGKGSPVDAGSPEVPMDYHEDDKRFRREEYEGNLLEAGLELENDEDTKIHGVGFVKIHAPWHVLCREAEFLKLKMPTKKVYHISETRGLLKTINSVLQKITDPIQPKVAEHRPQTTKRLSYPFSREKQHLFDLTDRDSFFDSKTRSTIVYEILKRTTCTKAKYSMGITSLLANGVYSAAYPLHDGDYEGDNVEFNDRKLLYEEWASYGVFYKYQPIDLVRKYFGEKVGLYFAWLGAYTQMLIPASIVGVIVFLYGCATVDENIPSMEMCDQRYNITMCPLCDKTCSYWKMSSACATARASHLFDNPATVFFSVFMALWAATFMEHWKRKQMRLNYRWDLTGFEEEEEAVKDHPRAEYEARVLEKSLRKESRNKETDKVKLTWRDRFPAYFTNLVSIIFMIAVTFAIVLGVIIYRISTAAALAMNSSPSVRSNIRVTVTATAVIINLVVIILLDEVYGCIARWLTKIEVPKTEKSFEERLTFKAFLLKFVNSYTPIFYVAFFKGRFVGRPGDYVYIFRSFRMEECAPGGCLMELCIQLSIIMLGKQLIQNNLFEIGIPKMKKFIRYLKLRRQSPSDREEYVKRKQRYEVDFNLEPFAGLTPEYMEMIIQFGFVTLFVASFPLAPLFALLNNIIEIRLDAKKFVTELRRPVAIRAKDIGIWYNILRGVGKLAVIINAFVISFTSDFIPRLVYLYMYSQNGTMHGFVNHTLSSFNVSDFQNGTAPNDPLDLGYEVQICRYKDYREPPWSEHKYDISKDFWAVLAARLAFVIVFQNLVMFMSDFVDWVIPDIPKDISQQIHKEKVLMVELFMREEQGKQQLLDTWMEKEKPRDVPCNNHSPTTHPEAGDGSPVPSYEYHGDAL
IDE inh: inhibitors of human insulin-degrading enzyme in cells. P14735. AID 434962. 320,000 tested, 0.41% active. inhibition, % at 5.59 µM. HEK cells, FAbetaB cleavage, fluorescence polarization;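 active means percent inhibition above the average of all tested compounds plus 3 SD, set per screening campaign, cut at about 16% in these data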;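 further: IDE supplied by intact live HEK cells; FP after avidin binding of uncleaved biotin substrate so inhibition keeps polarization high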
IDE act: activators of human insulin-degrading enzyme in cells | HEK cells, FAbeta-B cleavage, fluorescence polarization; 0% vehicle, 100% cell-free pure enzyme wells | activation, % at 5.96 µM | P14735 | 340,000 tested, 0.073% active;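 active means activation above the mean of all tested compounds plus 3 SD, set per screening campaign, cut at about 17% in these data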
TMEM16A inh: inhibitors of mouse TMEM16A calcium-activated chloride channel | HEK293 TMEM16A/YFP iodide influx fluorescence, ionomycin | normalized B-score (activity score, 25-100; higher = stronger inhibition) at 10 µM | 310,000 tested, 1.2% active | AID 588511;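 active means ratio plate-corrected score three or more library SD toward inhibition, starting fluorescence score within five deviations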;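 further: score derived from kinetic fluorescence span divided by baseline fluorescence per well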
CHT inh conf: confirmation of human choline transporter CHT inhibitors; shares compounds with CHT inh; CHT-expressing cells, choline membrane potential dye; LV-to-AA substituted CHT, HEK293 cells; CHT activity remaining % of control (stronger effect = lower value), % at 10 µM; 2,400 tested, 70% active;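 active means choline transporter activity left, mean of duplicates at 10 µM, below buffer-only control mean minus 3 SD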;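 further: depolarization triggered by choline at its EC90 following an EC20 pre-addition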
HEK293 MPD ctr: activity in parental HEK293 cells lacking CHT. membrane potential dye, choline response; active = decrease or increase beyond buffer ±3SD. membrane potential ratio readout (active if shifted either direction beyond buffer ±3SD; no single direction) at 10 µM. 2,400 tested, 4% active. shares compounds with CHT inh. AID 493222;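 further: parental cells lack the transporter so any hit is non-specific; ratio is peak minus trough fluorescence over baseline after EC90 choline challenge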
Hits are given with their value; – = inactive; · = no result shown. A selection: hits, their analogues and other compounds. The true share with any hit is near 2.7%.

SMILES	CHT inh	CHT PAM	TMEM16A act	IDE inh	IDE act	TMEM16A inh	CHT inh conf	HEK293 MPD ctr
CSc1nnc(-c2sccc2OCc2ccccc2)n1C	-7.3	–	–	–	–	–	55%	-9.6
CCOC(=O)c1ccc(NC(=S)NNC(=O)COC)cc1	–	–	–	–	–	–	·	·
CN(Cc1ccccc1)C1=CC(=[N+]2CCCC2)CC(C)(C)C1	–	–	–	–	–	–	·	·
CCN(CC)CCCNC(=O)c1ccccc1NC(=O)C1=CSCCO1	-12	–	–	–	–	–	21%	–
CC(/C=C1\SC(=S)N(CC(=O)O)C1=O)=C\c1ccccc1	-6.03	–	–	–	–	–	40.4%	–
Cn1cnnc1Sc1ccc(C(=O)NCCC(c2ccccc2)c2ccccc2)cc1[N+](=O)[O-]	-10.3	–	–	–	–	–	31.6%	–
COc1cc(OC)c(NS(=O)(=O)c2c(C(=O)N3CCCCC3)c(C)n(C)c2C)cc1Cl	–	–	–	–	–	–	·	·
Cc1ccnc(NS(=O)(=O)c2ccc(NS(=O)(=O)c3ccc([N+](=O)[O-])cc3)cc2)n1	–	–	–	–	–	–	·	·
CCc1ccc(OCC(=O)N2CCN(c3ccccc3F)CC2)cc1	-5.5	–	–	–	–	–	–	–
COc1ccc(-n2c(=S)[nH]c3cc(C(=O)NCCCN4CCOCC4)ccc3c2=O)cc1	-5.2	–	–	–	–	–	47%	–
CCC(C(=O)NC(C)CCc1ccccc1)n1nc(C)n2c(cc3occc32)c1=O (configuration not stated)	-11	–	–	–	–	–	–	-8.5
COc1ccc(Cl)cc1NC(=O)CC(=O)Nc1cc(Cl)ccc1OC	–	–	–	–	–	–	·	·
CNc1nc(OCCNC(=O)Nc2ccccc2)nc(N2CCOCC2)n1	–	–	–	–	–	–	·	·
CCOc1ccc2[nH]c3c(N4CCC5(CC4)OCCO5)ncnc3c2c1	–	–	·	–	·	–	·	·
C/C(=N\NC1=NCCN1)c1ccccc1	-6.45	–	–	–	·	–	32.0%	–
CCCCn1nc(C(=O)N(C)CC(=O)Nc2ccc(F)c(F)c2F)ccc1=O	·	·	–	–	–	·	·	·
CCOC(=O)c1ccccc1N/C=C/C(=O)c1cccs1	-8.5	–	–	–	–	–	41%	–
Cc1cccc(N2CCN(C(=O)CCCn3c(=O)[nH]c4ccsc4c3=O)CC2C)c1 (configuration not stated)	-10.9	–	–	–	–	–	18.7%	–
Cc1ccsc1CN(C(=O)c1ccc([N+](=O)[O-])cc1)C1CCS(=O)(=O)C1 (configuration not stated)	–	–	–	–	–	–	·	·
COc1ccc(C(CNC(=O)c2cc(S(=O)(=O)N3CCCC3)ccc2Cl)N2CCCC2)cc1 (configuration not stated)	·	·	–	–	–	·	·	·
Cc1ccc(C(=O)OCC(=O)NCc2ccc(Cl)cc2Cl)o1	·	·	–	–	–	·	·	·
CCc1ccc(CNC(=O)c2cc3c(C)nc4ccccc4c3o2)cc1	–	–	–	–	–	–	·	·
Cc1nc(C(F)(F)F)c(C(=O)NC(=O)Nc2ccccc2)s1	–	–	–	–	–	–	·	·
CCOc1ccccc1/C=C/C(=O)NCC(=O)N1CCC(N(C)C2CCCCC2C)CC1 (configuration not stated)	-5.5	–	–	–	–	–	11%	–
O=C(CSc1ccccn1)N1CCN(c2ncc(C(F)(F)F)cc2Cl)CC1	-5.3	–	–	–	–	–	–	–
SMILES	CHT inh	CHT PAM	TMEM16A act	IDE inh	IDE act	TMEM16A inh	CHT inh conf	HEK293 MPD ctr
Cc1nc2ccc(Br)cc2c2c1CC(CBr)O2 (configuration not stated)	–	–	–	–	–	–	·	·
O=C(O)C1CCN(S(=O)(=O)c2ccc(Cl)s2)CC1	·	·	–	–	–	·	·	·
CS(=O)(=O)C1=NN2C(=N)/C(=C\c3ccc(OC(=O)c4ccco4)cc3)C(=O)N=C2S1	-6.8	–	–	–	–	–	60%	–
CC(C)c1cc(O)c(-c2ccccc2)c(=O)n1-c1ccc(Cl)cc1	-5.01	–	–	–	–	–	–	–
CCOC(=O)C1(Cc2ccc(OC)cc2)CCN(C(=O)c2cncs2)CC1	-7.1	–	–	–	–	–	–	–
CC(NS(=O)(=O)c1ccccc1)C1CC2CCC1C2 (configuration not stated)	–	–	–	–	–	–	·	·
CNCC(=O)N1CCN(c2ncc(C(F)(F)F)cc2Cl)CC1	–	–	–	–	–	–	·	·
Cn1c(=O)c(=O)n(C)c2cc(S(=O)(=O)N3CCC(Cc4ccccc4)CC3)ccc21	–	–	–	–	–	–	·	·
O=[N+]([O-])c1cccc(CSc2nnc3ccccn23)c1	–	–	–	–	–	–	67%	–
OC(CNC1Cc2ccccc2C1)c1ccccc1 (configuration not stated)	-5.2	–	–	–	–	–	52%	–
Cn1c(N2CCN(C(c3ccccc3)c3ccccc3)CC2)nc2ccccc21	–	–	–	–	–	–	·	·
COc1ccc2[nH]c3c(c2c1)CCN1C(=O)C(CC(=O)NCc2ccc(OC)c(OC)c2)C[C@H](C(=O)N2CCCCC2)[C@@]31CCc1ccccc1 (some centres not stated)	·	·	·	·	–	·	·	·
CS(=O)(=O)C1=NSC2=NC(=O)/C(=C\c3ccc(OC(=O)c4ccco4)cc3)C(=N)N21	–	–	·	–	·	–	·	·
CCCCN(c1nc2ccccc2nc1Cl)S(=O)(=O)c1ccc(C)cc1	–	–	–	–	–	–	·	·
CCn1c(=O)cc(SCC(=O)Nc2ccc(Cl)cc2)c2ccccc21	–	–	–	–	–	–	·	·
CCCNC(=O)c1ccc(CN2CCc3ccccc3C2)cc1	–	–	–	–	–	–	·	·
C=Cn1cc[n+](CC(=O)c2ccc(Cl)cc2)c1	-6.67	–	–	–	–	–	47.9%	–
CCOC(=O)C1(Cc2ccccc2C)CCCN(C(=O)c2cc(C3CC3)[nH]n2)C1 (configuration not stated)	-6.3	–	–	–	–	–	–	–
O=C(c1cnn2c(C(F)(F)F)cc(-c3cccs3)nc12)N1CCN(Cc2ccccc2)CC1	-5.5	–	–	–	–	–	56.5%	–
O=C(NCc1ccc(Cl)cc1)c1ccc(CNc2c(N3CCOCC3)c(=O)c2=O)cc1	–	–	–	–	–	–	·	·
CC(=O)Oc1ccc(C(=O)Nc2ccc(S(=O)(=O)NCC3CCCO3)cc2)cc1 (configuration not stated)	-5.11	–	–	–	–	–	70.1%	–
Nc1ccc(-c2ccc(N)cc2C(F)(F)F)c(C(F)(F)F)c1	-5.7	–	–	–	–	–	51%	–

Screening data (PubChem BioAssay)
